Our source for the growth values is PubChem BioAssay (NCI).

Some test systems named below: T-47D breast; BT-549 breast; MDA-MB-435 melanoma; SW-620 colon; MCF7 breast; HCT-116 colon; HCC-2998 colon; KM12 colon.
What all share (experiment): NCI-60 one-dose screen, 48 h (100 = growth as untreated, 0 = no growth, -100 = all killed)
Common to all, as to settings: 10 µM

This is part of a sample that, as a whole, favours compounds with a hit. Of some 83,000 tested, about 20% had one in any assay.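 Negative percent growth values reflect cell death: -40 means 40% of the cells present at the start died, and -100 means all died.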 A number with no mark means an inactive call. Calls of active or inactive are those of the source. The calls were made as follows: active = growth percent below 10; inactive = the rest.

Regarding `C=CCn1c(C)nc2cc(Nc3nc(Nc4ccc5nc(C)n(CC=C)c5c4)c4ccccc4n3)ccc21`, the growth was -60.3% (active) with T-47D breast; -84% (active) with BT-549 breast; -76% (active) in the experiment on MDA-MB-435 melanoma; -76.2% (active) in the experiment on SW-620 colon; -89.3% (active) in the experiment on MCF7 breast; -96.5% (active) in the experiment on HCT-116 colon. Further, the growth in the experiment with HCC-2998 colon was -96.1% (active); with KM12 colon, -93.2% (active).
`O=C(NCc1cn(Cc2cccc(Oc3ccccc3)c2)nn1)c1cccnc1Nc1ccccc1`: the growth is 72.3% in the experiment with T-47D breast; 81.8% with BT-549 breast; -8.66% (active) in the experiment with MDA-MB-435 melanoma; 40.8% in the experiment with SW-620 colon; 18.1% with MCF7 breast; 26.1% with HCT-116 colon. Also, the growth in the experiment with HCC-2998 colon was 57.1%; in the experiment on KM12 colon, 29.5%.
Turning to `COC(=O)C1(C(=O)OC)C2C(=O)C3C(C21)C3(C(=O)OC(C)(C)C)C(=O)OC(C)(C)C` (stereo not drawn), the growth in the experiment on T-47D breast is 102%; with BT-549 breast, 101%; in the experiment with MDA-MB-435 melanoma it was 99.9%; with SW-620 colon it was 106%; in the experiment with MCF7 breast, 103%; with HCT-116 colon, 101%. The growth with HCC-2998 colon and in the experiment on KM12 colon was 112% each time.
With `COc1ccc(-c2nsc3c2NC(=O)CC3c2cccc(Cl)c2)cc1` (stereo not drawn), the growth was 35.3% in the experiment on T-47D breast; 36.5% in the experiment with BT-549 breast; -12.2% (active) in the experiment with MDA-MB-435 melanoma; 25.7% in the experiment with SW-620 colon; 17% in the experiment on MCF7 breast; 23.8% in the experiment on HCT-116 colon. Also, the growth in the experiment on HCC-2998 colon is 43.5%; with KM12 colon, 34.6%.
On to `O=[N+]([O-])c1ccc(-c2nc(Cl)c3c(n2)CCCC3)o1`, for which the growth in the experiment on T-47D breast was 89.9%; in the experiment on BT-549 breast it was 83.1%; with MDA-MB-435 melanoma, 87.6%; with SW-620 colon it was 56.8%; in the experiment on MCF7 breast, 46.9%; in the experiment with HCT-116 colon, 55.2%. The results for the growth with HCC-2998 colon and with KM12 colon were 92.4% and 96.5%, respectively.
Take `CN(C)CCCN1c2ccccc2Sc2ccc(C(F)(F)F)cc21`: the growth in the experiment with T-47D breast was 5.93% (active); in the experiment with BT-549 breast, 25.7%; in the experiment with MDA-MB-435 melanoma, -39.3% (active); with SW-620 colon, 9.61% (active); with MCF7 breast, -39.7% (active); in the experiment with HCT-116 colon, 1.99% (active). Also, the growth in the experiment on HCC-2998 colon was -65.9% (active); in the experiment on KM12 colon, 0.137% (active).
Regarding `CCOC(=O)c1cc(-c2ccccc2)nc(N)n1`, the growth in the experiment on T-47D breast is 114%; with BT-549 breast it was 103%; in the experiment on MDA-MB-435 melanoma it was 102%; with SW-620 colon, 103%; in the experiment with MCF7 breast, 87.6%; with HCT-116 colon, 104%. Further, the growth is 109% in the experiment with HCC-2998 colon and 110% with KM12 colon.
Take `Oc1[nH]c2ccccc2c1/C=c1/cc2c(c(-c3ccc(C(F)(F)F)cc3)n1)=Nc1ccccc1-2`: the growth in the experiment with T-47D breast is 37.5%; in the experiment on BT-549 breast it was 82.7%; in the experiment with MDA-MB-435 melanoma, 4.17% (active); in the experiment on SW-620 colon, 41.8%; with MCF7 breast, 11.3%; with HCT-116 colon, 30%. In addition, the figures for the growth in the experiment with HCC-2998 colon and in the experiment on KM12 colon were 54.7% and 36.2%, respectively.
`COc1cccc2c1C(=O)c1c(O)c3c(c(O)c1C2=O)C[C@@](O)(C(=O)COC(=O)c1ccccc1)C[C@@H]3OC1CC(N)C(O)C(C)O1` (stereo partly drawn): the growth in the experiment with T-47D breast is -71.7% (active); in the experiment with BT-549 breast it was -76.9% (active); in the experiment on MDA-MB-435 melanoma it was -97.7% (active); in the experiment on SW-620 colon, -81.9% (active); with MCF7 breast it was -66.2% (active); in the experiment with HCT-116 colon, -75% (active). The growth with HCC-2998 colon was -93% (active); in the experiment with KM12 colon, -95.6% (active).
For `O=S(=O)(NCl)c1ccccc1`, the growth in the experiment on T-47D breast is 92%; in the experiment on BT-549 breast, 102%; in the experiment on MDA-MB-435 melanoma, 98.9%; with SW-620 colon, 107%; in the experiment with MCF7 breast, 85.5%; with HCT-116 colon, 101%. In addition, the growth in the experiment on HCC-2998 colon is 97.3%; in the experiment with KM12 colon, 102%.
As to `Cc1cc(Nc2cccc(F)c2)nc(NCc2ccccc2)n1`, the growth is 15.6% in the experiment on T-47D breast; 82% in the experiment on BT-549 breast; 23.2% in the experiment on MDA-MB-435 melanoma; 22.7% in the experiment with SW-620 colon; 15.1% in the experiment with MCF7 breast; 15.8% with HCT-116 colon. The growth was 26.9% with HCC-2998 colon and 14.1% in the experiment on KM12 colon.
Take `Cc1ccc(C)c2c1sc1nc3n[nH]c(N)c3c(=N)n12`: the growth in the experiment with T-47D breast was 94.1%; in the experiment on BT-549 breast, 114%; in the experiment with MDA-MB-435 melanoma, 105%; in the experiment with SW-620 colon, 107%; in the experiment with MCF7 breast, 103%; in the experiment on HCT-116 colon, 101%. Also, the figures for the growth with HCC-2998 colon and in the experiment on KM12 colon were 109% and 104%, respectively.
With `CN(C)CCCN(Cc1ccccc1O)C(=S)Nc1ccc(Cl)cc1`, the growth was 93.4% in the experiment with T-47D breast; 105% in the experiment with BT-549 breast; 109% with MDA-MB-435 melanoma; 100% in the experiment on SW-620 colon; 99% in the experiment on MCF7 breast; 108% in the experiment with HCT-116 colon. For the same compound, the growth was 83.4% in the experiment with HCC-2998 colon and 105% with KM12 colon.
With `O=c1ccc2nc(-c3ccccc3)nn(-c3ccccc3)c-2c1`, the growth is -36.5% (active) in the experiment with T-47D breast; 90.2% in the experiment with BT-549 breast; 24.7% with MDA-MB-435 melanoma; -80.5% (active) with SW-620 colon; -66.7% (active) with MCF7 breast; -90.7% (active) with HCT-116 colon. Besides, the growth was 100% in the experiment with HCC-2998 colon and 63.1% with KM12 colon.
With `NC1CCC(Nc2nc(NCc3ccc(-c4cccs4)nc3)c3ncn(C4CCCC4)c3n2)CC1` (stereo not drawn), the growth was -22.9% (active) with T-47D breast; -27.4% (active) with BT-549 breast; -53.2% (active) in the experiment on MDA-MB-435 melanoma; 6.7% (active) with SW-620 colon; -34% (active) with MCF7 breast; 0.721% (active) in the experiment on HCT-116 colon. The growth was -43.1% (active) in the experiment on HCC-2998 colon and 5.58% (active) in the experiment with KM12 colon.
Turning to `C=C1C(=O)O[C@H]2[C@H]1CC/C(COC(=O)OCCCCCOC(=O)OC/C1=C/CC[C@@]3(C)O[C@H]3[C@H]3OC(=O)C(=C)[C@@H]3CC1)=C\CC[C@@]1(C)O[C@@H]21`, the growth with T-47D breast is -45% (active); in the experiment with BT-549 breast, -72.7% (active); in the experiment on MDA-MB-435 melanoma, -13% (active); in the experiment on SW-620 colon, -54.3% (active); in the experiment with MCF7 breast, -75.8% (active); in the experiment on HCT-116 colon, -95.9% (active). Besides, the growth in the experiment with HCC-2998 colon was -60.8% (active); in the experiment with KM12 colon, 5.59% (active).
